Measured values taken from PubChem BioAssay AID651660 (Broad Institute, 2012).
“And” between values parts separate entries of the source, which are not always exact repeats. Equal values may be shown once. In all, about 1,900 compounds went through this assay and about 15 (0.8%) were called active. This is one part of a sample in which actives are shown more often than they occur.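 How the source made its calls: active means every replicate shows at least 50% inhibition; inconclusive means mean inhibition at least 50% but some replicate below; inactive means the rest.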

Molecular target: DNA repair protein RAD52 homolog (Homo sapiens) (UniProt P43351)
Sequence (P43351 whole entry, looked up): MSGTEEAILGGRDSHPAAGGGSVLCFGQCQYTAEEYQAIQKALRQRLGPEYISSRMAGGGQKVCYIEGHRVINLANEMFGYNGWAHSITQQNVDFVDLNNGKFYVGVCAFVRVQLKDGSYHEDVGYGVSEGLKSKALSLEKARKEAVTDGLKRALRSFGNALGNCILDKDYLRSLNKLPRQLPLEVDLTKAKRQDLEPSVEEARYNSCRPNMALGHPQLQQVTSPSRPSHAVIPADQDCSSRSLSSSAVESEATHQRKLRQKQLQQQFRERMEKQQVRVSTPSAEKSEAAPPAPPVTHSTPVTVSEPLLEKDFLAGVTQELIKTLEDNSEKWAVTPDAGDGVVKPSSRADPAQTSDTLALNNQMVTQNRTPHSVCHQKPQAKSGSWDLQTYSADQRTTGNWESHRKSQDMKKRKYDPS
Experiment: inhibition of RAD52-mediated strand annealing – biochemical, FRET, single point, primary screen (AID 651660);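 further: 0% = median of neutral control wells and 100% = median of positive control wells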
Details: Recombinant RAD52 ssDNA annealing, FRET fluorescence, 30 min; at 18.7 µM; active compounds read high

inhibition, active:
OCCN1CCN(CCCN2c3ccccc3Sc3ccc(Cl)cc32)CC1 73.4%, CN1CCN(CCCN2c3ccccc3Sc3ccc(C(F)(F)F)cc32)CC1 67.4%, CSc1ccc2c(c1)N(CCC1CCCCN1C)c1ccccc1S2 (stereo not drawn) 61.6%, CCN(CC)CCNc1ccc(CO)c2sc3ccccc3c(=O)c12 61.5%, C1CCC(C(CC2CCCCN2)C2CCCCC2)CC1 (stereo not drawn) 62.5%, OCCN1CCN(CCCN2c3ccccc3Sc3ccc(C(F)(F)F)cc32)CC1 65.2%, COc1ccc(CCNc2ncnc3c2[nH]c2cc(OC)c(OC)cc23)cc1OC 68.2%, CN(C)CCCN1c2ccccc2Sc2ccc(Cl)cc21 68.5%, Nc1ccc2[nH]ncc2c1 59.5%

inhibition, inactive:
COc1cccc(-n2cc(CNCc3c(C(=O)N(C)C)nc4ccc(Cl)cn34)cn2)c1 -5.77%, CC(=O)SC1CC2=CC(=O)CCC2(C)C2CCC3(C)C(CCC34CCC(=O)O4)C12 (stereo not drawn) -15.3%, CC(C)c1ccc(NC(=O)CNS(=O)(=O)c2ccc(F)cc2)cc1 3.93%, COc1cc(/C=C/C(=O)N2CCCC2)cc(OC)c1OC -3.32%, CC1=C/C(=N\N=C2\NC(=O)C(CC(=O)Nc3ccccc3F)S2)CC(C)(C)C1 (stereo not drawn) -3.25%, Cc1cccc(Nc2ccccc2C(=O)O)c1C -13.3%, COC(=O)C1=CN(Cc2cccs2)C=C(C(=O)OC)C1c1cccc(Cl)c1 11.7%, CC(=O)N(CCC1(C(C)C)CCOC(C)(C)C1)Cc1ccco1 (stereo not drawn) -19%, COc1cc(C2NCCc3c2[nH]c2ccccc32)ccc1OC(C)C (stereo not drawn) 1.55%, O=C(Nc1nc2ccccc2s1)c1ccc(F)cc1 4.49%, CC1(C)OC2OC(C(=O)N/N=C/c3ccccc3F)C3OC(C)(C)OC3C2O1 (stereo not drawn) -8.91%, CC(C)CC(NC(=O)c1cccc(Cl)c1)C(=O)O (stereo not drawn) -8.58%, O=C(O)c1ccccc1Nc1cccc(C(F)(F)F)c1 -6.2%, CN1CCc2c(n(CC(O)CN(CCO)CCO)c3ccccc23)C1=O (stereo not drawn) 11.3%, COc1cccc(N2C(=O)CC(c3c[nH]c4ccccc34)C2=O)c1 (stereo not drawn) -22.5%, COC(=O)c1ccc(=O)n(Cc2ccco2)c1 -5.57%, O=C(CCCCCCCC(=O)c1ccccc1)c1ccccc1 2.66%, Cn1c2ccccc2c2cc(/C=C(\NC(=O)c3ccccc3)C(=O)O)ccc21 -10.8%, O=C(c1ccc(O)cc1)c1ccc(O)cc1O -19.8%, COc1ccc2c(C=O)cn(C)c2c1 -1.85%, O=C(CCC(=O)NCCO)NCCO 4.45%, COc1ccc(Br)cc1C(=O)Nc1ccc(C(=O)O)cc1 -5.54%, CC(=O)C1=C(O)C(=O)N(Cc2cccnc2)C1c1ccc(C(C)C)cc1 (stereo not drawn) 0.222%, O=C(COc1ccccc1)Nc1ccc2c(c1)C(=O)N(CC1CCCO1)C2=O (stereo not drawn) -9.17%, Cc1ccc2c(c1)C(O)(CC(=O)/C=C/C=C/c1ccccc1)C(=O)N2 (stereo not drawn) -10.7%, C=C(C)COc1ccc(-c2n[nH]c(C)c2-c2ccc(OC)cc2)c(O)c1 17.8%, CCn1c(O)c(/C=C2\C=Nc3ccccc32)sc1=O 8.58%, CCOC(=O)c1cnc2ccccc2c1NCCO 10.9%, CCc1cccc(OC2OC(CO)C(O)C(O)C2NC(C)=O)c1 (stereo not drawn) -3.23%, COc1cccc2c(O)cc(=O)n(C)c12 6.83%, Cc1ccc2[nH]c(=O)c(Cc3ccccc3)c(O)c2c1 -9.59%, Cn1c2ccc(CC(=O)O)cc2c2cc(CC(=O)O)ccc21 -173%, N=C1C(c2ccccc2)=C(O)CN1CCCO -1.52%, CC(=O)c1cn(C)c(=O)[nH]c1=O -3.65%, COc1ccc(-c2nc(C)c(C(C)=O)n2O)cc1OC -4.44%, COc1cc(CO)ccc1OCc1nnnn1-c1ccc(C)cc1 5.41%, Cc1nc(-c2coc3c(CN(C)C)c(O)ccc3c2=O)cs1 5.53%, CCOC(=O)c1c(O)c2c([nH]c1=O)CCCC2 2.81%, Cc1oc2cc(O)cc(O)c2c(=O)c1-c1ccc2c(c1)OCCCO2 3.6%, COc1ccc(C(CC(=O)N2CCOCC2)C(C)C)cc1 (stereo not drawn) 4.92%, CC(=O)N(CCC(Cc1ccccc1)c1ccco1)Cc1ccco1 (stereo not drawn) -17.2%, CCCCOc1cc(C(=O)NCCN(CC)CC)c2ccccc2n1 8.91% and -1.38%, Cc1ccc2c(c1)c1c3n2CCCN(Cc2ccccc2)C3CCC1 (stereo not drawn) 3.99%, CC(C)Oc1ccc(C(CC(=O)O)c2ccc(F)cc2)cc1 (stereo not drawn) -7.3%, CCN(CC)c1ccc([C@H]2[C@@H]3CCCC[C@]3(O)CCN2CC(=O)NCc2ccco2)cc1 -20.6%, CC(CN1c2ccccc2Sc2ccccc21)N(C)C (stereo not drawn) 7.73%, COc1ccc(NC(=S)NCCc2c[nH]c3ccccc23)cc1 7.25%, Clc1ccc(CCNc2ncnc3nc[nH]c23)cc1 1.95%, Clc1ccc(OCCCN2CCCCC2)c(Br)c1 5.3%, O=c1oc2c(CN3CCN(CCO)CC3)c(O)ccc2cc1-c1ccccn1 -38.1%, N/C(=N\OC(=O)c1ccc(Br)o1)c1ccccn1 -4.88%, CN(C)CCCN1c2ccccc2Sc2ccc(C(F)(F)F)cc21 29.1%, CCOC(=O)c1ccc(N2C(=O)C(CC(N)=O)N(CCc3ccc(OC)c(OC)c3)C2=S)cc1 (stereo not drawn) 3.53%, CCN(CC)c1ccc(C2=NNC(=O)CC2C)cc1[N+](=O)[O-] (stereo not drawn) -0.17%, COc1cccc2c1C(=O)O/C2=C/c1ccc2c(c1)OCO2 -3.05%, CC1(C)CC(=O)C(C(=O)CCCCC(=O)C2C(=O)CC(C)(C)CC2=O)C(=O)C1 -11.5%, CC(C)CC1c2[nH]c3ccccc3c2CCN1C(=O)CCC(=O)N(C)C (stereo not drawn) -3.31%, C[C@]12CC[C@@H]3c4ccc(O)cc4CC[C@H]3[C@@H]1C[C@@H](O)[C@@H]2O[C@@H]1O[C@H](C(=O)O)[C@@H](O)[C@H](O)[C@H]1O 5.26%, CC(=O)c1cccc2c(O)c(C3=Nc4ccccc4C3=O)[nH]c12 -6.23%, CC(=O)C1=C(NC(=O)c2ccc(C(F)(F)F)cc2)C[C@@H]2[C@H]1C2(C)C 4.2%, Cc1ccc2nc(NC3=NC(CC(=O)O)C(=O)N3)nc(C)c2c1 (stereo not drawn) 7.8%, C(=C\c1ccc2ccccc2n1)/c1ccccc1 3.46%, CCc1nc2ccccc2c(NC(=O)CN2CC(C)CC(C)C2)c1C (stereo not drawn) -5.82%, COc1cc2cc(C(=O)O)n(C)c2c(OC)c1OC -3.98%, COC(=O)c1cc(-c2c(C)oc3cc(OC)ccc3c2=O)c(C)o1 2.67%, COc1ccc2[nH]c(CN3CCN(CC(C)C)C(CCO)C3)c(C)c2c1 (stereo not drawn) -14.8%, CN1C(=O)C(O)(CC(=O)/C=C/C=C/c2ccccc2)c2ccccc21 (stereo not drawn) -13.6%, Cc1ccc2c(c1)C1(C(=O)N2)N2CCCC2C(C(=O)c2ccc3ccccc3c2)C12C(=O)Nc1ccccc12 (stereo not drawn) 8.82%, CCN(Cc1cnn(C)c1)Cc1nc(C(c2ccccc2)c2ccccc2)no1 1.94%, COc1ccc(N2C(=O)[C@@H]3Cc4ccccc4CN3C2=O)cc1 -7.83%, CC(C)c1ccccc1OCCNC(=S)NC(=O)c1cccnc1 -11.8%, CN(C)c1ccc(C(CN)c2c[nH]c3ccccc23)cc1 (stereo not drawn) -2.21%, OCCN(CCO)c1ccc2ccccc2c1 -0.71%, CCOC(=O)c1cnc2ccc(C(=O)OC)cc2c1Nc1ccc2c(c1)OCCO2 0.862%, COCCCNc1nc2c([nH]1)c(=O)[nH]c(=O)n2C -1.14%, Cn1c(=O)[nH]c(=O)c2c1ncn2CCN1CCOCC1 -9.6%, CN(C)CCOC(c1ccccc1)c1ccccc1 (tested in a mixture with another compound) 0.693%, Cc1ccc(C2CC(=O)C(C=NCCN3CCN(C(=S)Nc4ccccc4)CC3)=C(O)C2)cc1 (stereo not drawn) 4.06%, O=C1Cc2ccccc2C(c2ccccc2)N1 (stereo not drawn) -8.11%, CC(=O)N(CCC(Cc1ccccc1)c1ccc2c(c1)OCO2)Cc1ccc(Cl)cc1 (stereo not drawn) 16.3%, COC(=O)c1ccc(OCCCCN2CC(C)OC(C)C2)cc1 (stereo not drawn) -1.97%, COc1cccc(/C=C/C(=O)c2c(O)cc(C)oc2=O)c1O -38.5%, CC1(C)CC(=O)c2cn3c(nc2C1)nc1ccccc13 -4.04%, COc1ccccc1OS(=O)(=O)c1ccc(NC(C)=O)cc1 3.22%, Cc1nc(NCc2ccco2)c(C#N)c2c1COC(C)(C)C2 -36.8%, CC[C@H](CO)NCCN[C@H](CC)CO -5.2%, Cc1ccc(C2CC(=O)C(C=NCCN3CCN(CC(=O)Nc4cc(C)cc(C)c4)CC3)=C(O)C2)cc1 (stereo not drawn) -3.07%, CC(=O)NCCCC(=O)NC(CCC(=O)OCc1ccccc1)C(=O)OCc1ccccc1 (stereo not drawn) -10.8%, OC12CCCCC1C(c1ccc3c(c1)OCO3)N(Cc1cccc(F)c1)CC2 (stereo not drawn) -0.832%, COc1ccc(-c2noc(CCc3ccccc3)n2)cc1 -6.01%, CN(C)CCOc1ccccc1Cc1ccccc1 1.84%, O=C(/C=C/c1c[nH]c2ccccc12)c1cccc2ccccc12 -25.7%, Cc1c(NC(=O)c2cccs2)cccc1[N+](=O)[O-] 0.122%, COc1cc(CC(=O)NCCc2ccc(S(N)(=O)=O)cc2)cc(OC)c1OC -2.62%, CCOc1ccc(C(=O)Nc2ccc(N3CCN(C(C)=O)CC3)cc2)cc1[N+](=O)[O-] -3.31%, Cc1oc2c(CN3CCCC3)c(O)ccc2c(=O)c1-c1ccc(Cl)cc1 2.93%, COc1ccc(-c2coc3c(CN4CCOCC4)c(O)ccc3c2=O)cc1 7.99%, O=[N+]([O-])c1ccc2cn[nH]c2c1 -3.19%, Cc1ccc2c(ccc(=S)n2C)c1 -5.88%, CCOc1ccc2oc(-c3ccccc3)c(C(=O)O)c2c1 -1.63%, CSc1cccc(NC(=O)/C=C/c2ccccc2)c1 5.27%, CCOc1ccc(NC2OC(C)C(O)C(O)C2O)c([N+](=O)[O-])c1 (stereo not drawn) -2.79%, CC(OC(=O)c1cc(=O)[nH]c2ccccc12)C(=O)c1ccccc1 (stereo not drawn) 1.44%, O=C1c2cccc3cccc(c23)C(=O)N1c1ccccn1 -4.1%
